Screens: PubChem, National Center for Advancing Translational Sciences (NCATS)
Most compounds without a hit are left out; they make up all but 8.2% or so of the library.
KB-3-1 cytotox: qHTS assay for MDR1-selective chemotherapeutics: Primary screen using the parental adenocarcinoma cell KB-3-1 | KB-3-1 viability, CellTiter-Glo ATP luminescence, 72 h | Potency, µM (doses to about 46.1 µM), usual class: cytotoxic | 400,000 tested, 1.4% active | AID 1347075, 2019; also: nearly all actives have a fitted effect of over 60% in size
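KB-3-1 cells, DMEM (no phenol red) + 10% FBS; compound by pin transfer, 72 h, 37 °C. Readout: CellTiter-Glo luminescence after 10 min. Data normalized, curve-fitted.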
KB-V1 MDR tox: qHTS assay for MDR1-selective chemotherapeutics: Primary screen using the drug-selected MDR subline cells KB-V1; KB-V1 MDR cells viability, CellTiter-Glo, 72 h; Potency, µM (top dose mostly 46.1 µM), most hits filed as cytotoxic; 400,000 tested, 3.4% active; also: nearly all actives have a fitted effect of over 60% in size
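KB-V1 cells (P-gp-expressing MDR subline of KB-3-1) in phenol-red-free DMEM with 10% FBS were exposed to library compounds over a concentration series for 72 h at 37 degrees C. Viability read by CellTiter-Glo luminescence; concentration-effect curves fitted after normalization.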
ELG1 repair inh: qHTS screen for small molecules that inhibit ELG1-dependent DNA repair in human embryonic kidney (HEK293T) cells expressing luciferase-tagged ELG1; HEK293T ELG1-luciferase reporter, luminescence, 16 h; DNA damage induced by 5-fluorouridine; Potency, µM (doses to about 46.1 µM), usual class: inhibitors; 330,000 tested, 2.3% active; also: nearly all actives have a fitted effect of over 55% in size
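Cells (2,000 per well) received 5-fluorouridine plus test compound or DMSO and were incubated 16 hr at 37 °C, 5% CO2. Luciferase activity was read by luminescence 30 min after ONE-Glo addition; signal suppression marked inhibition of damage-induced ELG1 function.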
SW480 rereplic: A quantitative high throughput screen for small molecules that induce DNA re-replication in SW480 colon adenocarcinoma cells. SW480 DNA re-replication, Hoechst DNA content imaging, 48 h. 340,000 tested, 1.8% active. Potency, µM (series often up to 46.1 µM), actives largely listed as activators; also: nearly all actives have a fitted effect of over 55% in size
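Treated cells incubate 48 hr (37 C, 5% CO2), are stained 40 min with Hoechst, and nuclear fluorescence is enumerated; a rise in nuclei with high DNA signal marks re-replication.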
MCF10A rereplic: A quantitative high throughput screen for small molecules that induce DNA re-replication in MCF 10a normal breast cells. MCF 10A DNA re-replication, Hoechst nuclear intensity, 48 h. Potency, µM (highest dose often 46.1 µM), usual class: activators. 350,000 tested, 2.9% active. AID 624296, 2012; also: nearly all actives have a fitted effect of over 50% in size
Hits are given with their value; i = inactive; ? = inconclusive; nt = no result given; ! = not active in a repeat; [ ] = another dose, or the depositor's remark. Calls follow the shape of the dose curve; as a rule, active = well fitted curve in the direction sought with a large enough effect; inconclusive = small, poorly fitted or top-dose-only effect, or another doubt; inactive = no such curve, though single readings can be large; an effect the other way counts as inactive or inconclusive.

SMILES	KB-3-1 cytotox	KB-V1 MDR tox	ELG1 repair inh	SW480 rereplic	MCF10A rereplic
O=C(Nn1c(COc2ccccc2)nc2ccccc2c1=O)C(Cl)(Cl)Cl	i	i	i	18.4µM	?
Nc1nc(SCc2ccccc2)c2[nH]cnc2n1	i	i	?	i	i
O=C(Nc1ccccc1N1CCOCC1)c1ccc([N+](=O)[O-])s1	?	?	?	16µM	?
CN(C)/C=N/C1=C(C#N)C(c2cccs2)c2ccc3ccccc3c2O1 (centres undefined)	2.59µM	5.8µM	?	5.17µM	?
Cc1[nH]c2ccccc2c1C(=O)c1cc(Cc2ccccc2)sc1N	21µM	18µM	nt	nt	nt
O=C(O)CCN1C(=O)/C(=C\c2ccncc2)SC1=S	i	i	i	i	i
O=C(N/N=C/c1cccnc1)c1ccccc1OCc1ccc(Cl)cc1	nt	nt	23µM	nt	nt
COc1ccc(C(=O)CCNc2cccc(Cl)c2)cc1	i	i	?	i	i
O=C(Nc1ccccc1F)c1ccc([N+](=O)[O-])s1	?	?	23µM	15µM	?
Cn1c(CN2CCCCC2)nc2cc(NC(=O)c3cccc(Br)c3)ccc21	18.4µM!	?	?	i	?
CCCCc1nn2c(=O)cc(COC(=O)c3ccccc3C)nc2s1	i	i	nt	nt	nt
COc1ccc(N2CCN(C(=O)C(Cc3ccccc3)n3cccc3)CC2)cc1 (centres undefined)	i	i	i	i	i
O=C(Cc1c(F)c(F)c(F)c(F)c1F)Nc1nc(-c2ccccc2)cs1	?	?	i	i	18µM
COc1ccc(CNc2ncnc3cc(Cl)ccc23)cc1OC	?	21µM	?	i	i
O=S(=O)(c1ccccc1)N1N=C(c2ccc(Cl)cc2)CC1c1ccco1 (centres undefined)	i	?	i	i	i
CC(C)NC(=O)COC(=O)CNC(=O)C1CCCCC1	i	i	nt	nt	nt
ClC(Cl)c1nnc(-c2ccccc2)c(-c2c[nH]c3ccccc23)n1	i	?	i	i	25.9µM
CCCC1=Nc2cc(C(=O)NCCCOC(C)C)ccc2Sc2ccccc21	4.61µM	7.31µM	i	5.8µM	2.59µM
CN(c1ccccc1)S(=O)(=O)c1cccc(NC(=O)COc2ccccc2)c1	i	i	?	i	i
Cc1ccc2c(CN3CCN(S(=O)(=O)c4ccccc4C(F)(F)F)CC3)cc(=O)oc2c1C	?	i	16.4µM	i	i
COc1cccc(/C=N/NC(=O)c2cc3c(OC)cccc3[nH]2)c1O	?	?	?	9.2µM	i
Cc1ccc(CN(Cc2cccnc2)C(=O)CN2C(=O)COc3ccccc32)o1	i	i	?	i	i
Cc1nc(-c2ccc(Cl)cc2)oc1COC(C)(C)C(=O)O	nt	nt	nt	i	i
COc1ccc(C(=O)NCCNc2nc3ccc(C)cc3cc2C#N)cc1	i	i	i	?	20.6µM
Cc1c(C(=O)NC2CCN(Cc3ccccc3)C2)oc2c(Cl)cccc12 (centres undefined)	i	i	i	?	16µM
SMILES	KB-3-1 cytotox	KB-V1 MDR tox	ELG1 repair inh	SW480 rereplic	MCF10A rereplic
CCC(C)(C)n1nnnc1C(c1ccc(C)cc1)N1CCCC1 (centres undefined)	i	?	i	23µM	?
CCC(C(=O)Nc1cc(-c2nc3cccnc3s2)ccc1C)c1ccccc1 (centres undefined)	i	i	nt	nt	nt
COc1ccc(NC(=O)C[C@H]2C(=O)N(Cc3ccccc3)C[C@@H]2C)cc1	i	i	nt	nt	nt
O=C(Nc1ccc2oc(-c3ccncc3)nc2c1)c1ccco1	i	i	?	i	i
O=C1c2cccc(OCC(=O)N3CCCc4ccccc43)c2CCN1Cc1ccc(F)cc1	?	9.2µM	23.1µM	i	14.6µM
Cc1ccc(C)c(S(=O)(=O)N2CCN(C(=O)Cc3sc(C)nc3-c3ccc(F)cc3)CC2)c1	?	23µM	nt	i	i
O=C(NCC(=O)N1CCCC(C(F)(F)F)C1)c1ccco1 (centres undefined)	i	i	?	i	i
CCOC(=O)c1c(NC(=O)c2ccc(OC)cc2)sc2c1CCCCC2	i	i	nt	nt	nt
CCn1c(=O)c(C(=O)NNC(=O)c2ccccc2F)c(O)c2ccccc21	15µM	10µM	i	?	?
CC1(Oc2cccnc2Cl)CCN(Cc2ccc(OC(F)(F)F)cc2)C1 (centres undefined)	i	i	nt	nt	nt
Nc1ccc(S(=O)(=O)c2cc(O)c3ccccc3c2O)cc1	?	i	nt	i	?
CCN(Cc1ccccc1)S(=O)(=O)CCNC(=O)c1ccccc1	i	21µM	i	i	i
O=C(N/N=C/c1cccnc1)c1ccccc1OCc1ccc(Br)cc1	i	i	12µM	i	i
CC(C)C(=O)Nc1cccc(C(=O)Nc2nnc(C(F)(F)F)s2)c1	i	i	nt	nt	nt
Cc1ccc(-n2c(=O)[nH]c3cc(C(=O)NCCc4ccccc4)ccc3c2=O)cc1	i	i	nt	nt	nt
COc1ccc(-c2nc3ccc(C)cn3c2CC(C)(C)C)cc1OC	i	i	nt	nt	nt
COc1ccc(NC(=O)c2sc3nc(C)c(C(=O)Nc4ccc(C)cc4C)c(-c4ccc(C)o4)c3c2N)cc1	i	i	nt	nt	nt
Cc1nnc(N2CCN(C(=O)Nc3cccc(C(F)(F)F)c3)CC2)c2nn(-c3ccccc3)c(C)c12	i	i	nt	nt	nt
Cc1c(C(=O)NCc2cccnc2)sc2nc(-c3ccccc3)cn12	?	i	?	i	?
Cc1cccc(N2CC(C(=O)Nc3nnc(SCC(=O)NCC4CCCO4)s3)CC2=O)c1 (centres undefined)	i	i	i	i	?
O=C(O)c1ccccc1SCC(=O)N1CCc2ccccc21	i	i	?	i	16µM
CCCN(CC(=O)Nc1cc(C)on1)CC(=O)Nc1ccc(F)c(F)c1F	i	4.61µM	i	i	i
O=C(c1ccccc1)c1ccc(-c2ccc(O)cc2)cc1	?	?	?	16µM	23µM
S=C(Nc1ccc(Cl)cc1)c1nc2ccccc2s1	i	i	?	i	?
O=C(Cn1ccc2cc(S(=O)(=O)N3CCCCCC3)ccc21)NCCc1ccccc1Cl	i	i	nt	nt	nt
COc1ccc(CN2CCN(C(=O)c3ccc(S(=O)(=O)NCc4ccco4)cc3)CC2)cc1F	?	i	i	i	i
